Hits are enriched below; roughly 5% of the tested compounds scored in any of these assays.
VACV mCherry inh = inhibitors of vaccinia virus infection (mCherry reporter signal); 0.63% of 310,000 active; Potency, µM (series often up to 36.5 µM), inactives show at the highest dose activity change, negative = inhibition, most hits filed as inhibitors; Vaccinia virus mCherry reporter infection, fluorescence; AID 720579; calls by dose curve; tested in A549 cells; note: potency is the fitted concentration of half-maximal effect; nearly all actives have a fitted effect of over 35% in size
VACV Venus inh = vaccinia inhibition (Venus reporter); 0.46% of 330,000 active; Potency, µM (doses to about 36.5 µM), for inactives: at the highest dose activity change, negative = inhibition, actives largely listed as inhibitors; Vaccinia virus Venus reporter expression, fluorescence; calls by dose curve; tested in A549 cells; note: potency is the fitted concentration of half-maximal effect; nearly all actives have a fitted effect of over 30% in size
LmPK inh = LmPK (Leishmania mexicana) enzyme inhibition; Q27686; purified LmPK, Kinase-Glo ATP luminescence, 1 h; Potency, µM (top dose mostly 57.5 µM), inactives show at the highest dose activity change, negative = inhibition, hits mostly inhibitors; 0.37% of 290,000 active; AID 1721; note: potency is the fitted concentration of half-maximal effect
Target sequence (Q27686 whole entry, looked up): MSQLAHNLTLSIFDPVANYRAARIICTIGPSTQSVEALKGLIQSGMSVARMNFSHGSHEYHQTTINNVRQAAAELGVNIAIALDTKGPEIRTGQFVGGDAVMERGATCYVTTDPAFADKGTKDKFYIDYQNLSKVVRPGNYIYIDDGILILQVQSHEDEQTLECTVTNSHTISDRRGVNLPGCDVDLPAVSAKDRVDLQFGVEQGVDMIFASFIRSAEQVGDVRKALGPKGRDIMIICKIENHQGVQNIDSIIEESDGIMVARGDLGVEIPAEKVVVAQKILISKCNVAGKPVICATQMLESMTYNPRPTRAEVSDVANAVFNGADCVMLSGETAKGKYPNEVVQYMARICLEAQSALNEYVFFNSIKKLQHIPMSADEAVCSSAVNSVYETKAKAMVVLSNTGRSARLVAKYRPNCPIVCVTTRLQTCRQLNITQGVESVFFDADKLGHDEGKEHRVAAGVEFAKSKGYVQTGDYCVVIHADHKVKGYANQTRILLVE
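Pyruvate kinase activity monitored as ATP production (luciferase luminescence). Conditions: 0.1 nM enzyme, 0.5 mM PEP, 0.1 mM ADP, 1 h, RT; normalized against uninhibited and no-enzyme wells.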
Tb PYK inh = blocks Trypanosoma brucei pyruvate kinase. AID 624173. Q57TT1. Potency, µM (doses to about 76.8 µM), without a hit: top-dose activity, negative = inhibition, usual class: inhibitors. 0.12% of 410,000 active. TbPYK enzyme, Kinase-Glo Plus ATP luminescence, 45 min; note: potency is the fitted concentration of half-maximal effect; nearly all actives have a fitted effect of over 50% in size
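Readout: single end-point luminescence (Kinase-Glo Plus, 10 min). Reaction conditions were TbPYK/substrate plus 130 uM ADP, 45 min at RT, pH 7.2 TEA buffer. No-enzyme wells served as controls, and data were normalized before concentration-response fitting.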
HCMV antiviral = inhibitors of human cytomegalovirus | activity change, negative = inhibition, % at 57.5 µM | HFF cells, HCMV-luciferase reporter, 72 h; stronger effect = lower value | 4.5% of 410,000 active; in the data active = activity change below about -60%; inconclusive = no clear call, values can overlap the other calls; inactive = above about -39%
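Luciferase read-out from HCMV-luciferase-infected HFFs (MOI 1 PFU/cell) 72 h post infection at 37C; compounds added after 16 h cell attachment; activity normalized between buffer-only basal and Salinomycin (10uM) inhibitor controls.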
* hit, by the source's call; [ ] = remark or other dose. Unless noted, calls come from the whole dose curve; as a rule, active = well fitted curve in the direction sought with a large enough effect; inconclusive = small, poorly fitted or top-dose-only effect, or another doubt; inactive = no such curve, though single readings can be large; an effect the other way counts as inactive or inconclusive. % is set by controls: 0 for no effect and ±100 for the full control effect.

What do the screens show for `Cc1ccc(C)c(NC(=S)NCCc2c[nH]c3ccccc23)c1`?
VACV mCherry inh: -25%; VACV Venus inh: inconclusive; LmPK inh: 0%; Tb PYK inh: -2%; HCMV antiviral: -78*

How did CC(C)CCC1(C)NC(=O)N(CC(=O)NCC(=O)Nc2ccc(F)c(F)c2F)C1=O (stereo not given) do in these assays?
Tb PYK inh: -1%; HCMV antiviral: -7

How did CCc1nc2ccc(C(=O)N3CCN(c4cc(C)ccc4C)CC3)cc2nc1CC do in these assays?
VACV mCherry inh: -22%; VACV Venus inh: -23%; LmPK inh: 1%; Tb PYK inh: 5%; HCMV antiviral: -33

Results for COC(=O)C1CN(C(=O)COc2ccccc2C)c2ccccc2O1 (stereo not given) ?
VACV mCherry inh: -16%; VACV Venus inh: -9%; LmPK inh: 6%; Tb PYK inh: 0%; HCMV antiviral: -12

What do the screens show for `O=C(N/N=C/c1cc([N+](=O)[O-])ccc1O)c1cccc2cc[nH]c12`?
LmPK inh: -2%; Tb PYK inh: 1%; HCMV antiviral: -80*

What do the screens show for `COc1ccc(C(=O)c2ccc3oc(-c4ccc(OC)cc4)c(-c4ccc(O)cc4)c3c2)cc1`?
VACV mCherry inh: -11%; VACV Venus inh: -29%; Tb PYK inh: -8%; HCMV antiviral: -64*

How did Cc1c(CCO)c(=O)n2c([nH]c3ccccc32)c1C#N do in these assays?
LmPK inh: -3%; Tb PYK inh: -4%; HCMV antiviral: -5

How did CCCCCCCn1c(=N)n(CC(O)c2ccco2)c2ccccc21 (stereo not given) do in these assays?
VACV mCherry inh: inconclusive; VACV Venus inh: -23%; LmPK inh: 5%; Tb PYK inh: 2%; HCMV antiviral: -73*

Results for CCOC(=O)Cc1csc(NC(=O)c2c(C)noc2C)n1 ?
Tb PYK inh: -1%; HCMV antiviral: -99*

How did COc1ccc(/C=C(/NC(=O)c2ccco2)C(=O)Nc2cccc(C(=O)O)c2)cc1 do in these assays?
VACV mCherry inh: -17%; VACV Venus inh: -8%; LmPK inh: -5%; Tb PYK inh: 6%; HCMV antiviral: 28

Results for Cc1nc(Nc2nc(-c3ccccc3)cc(=O)[nH]2)nc2ccccc12 ?
VACV mCherry inh: 10µM*; VACV Venus inh: 10µM*; Tb PYK inh: 6%; HCMV antiviral: 52

How did CC1=C(C(=O)OC(C)C)C(c2ccncc2)n2ncnc2N1 (stereo not given) do in these assays?
VACV Venus inh: -9%; LmPK inh: -1%; Tb PYK inh: -10%; HCMV antiviral: 9

What do the screens show for `CCOCc1cnc(C)nc1NCC(=O)c1c(C)[nH]c2cc(C)ccc12`?
VACV mCherry inh: -20%; VACV Venus inh: -13%; LmPK inh: 4%; Tb PYK inh: -1%; HCMV antiviral: -101*

What do the screens show for `COc1ccc(/C(C)=N/N2C(=O)c3ccccc3NC2c2ccc(O)c(OC)c2)cc1` (stereo not given)?
VACV mCherry inh: -8%; VACV Venus inh: -6%; LmPK inh: 1%; Tb PYK inh: 0%; HCMV antiviral: 38

How did CC(C)C[C@H]1CN([C@@H](CC(C)C)CN2CCC[C@H]2CN2C(=O)C(=O)NC[C@@H]2Cc2ccc(O)cc2)C(=O)C(=O)N1CC1CCCCC1 do in these assays?
VACV mCherry inh: 30%; VACV Venus inh: 1%; Tb PYK inh: 2%; HCMV antiviral: -10

What do the screens show for `COC(=O)C1=C(C)N(Cc2ccccc2C(F)(F)F)C(=NCc2ccc3c(c2)OCO3)NC1c1cccc(Cl)c1` (stereo not given)?
HCMV antiviral: 3

Results for C=CCNC(=O)/C(C#N)=C/c1ccc(OS(=O)(=O)c2ccc(C)cc2)c(OC)c1 ?
VACV mCherry inh: -16%; VACV Venus inh: -14%; LmPK inh: 3%; Tb PYK inh: -10%; HCMV antiviral: -99*

What do the screens show for `N=C1C(c2nc(-c3ccc(Br)cc3)cs2)=C(O)CN1NC(=O)c1ccc([N+](=O)[O-])cc1`?
VACV mCherry inh: -7%; VACV Venus inh: -8%; LmPK inh: 3%; Tb PYK inh: 0%; HCMV antiviral: -102*

Results for COc1cc(OC)nc(-n2ncc(Br)c(Br)c2=O)n1 ?
VACV mCherry inh: inconclusive; VACV Venus inh: 11µM*; LmPK inh: -1%; Tb PYK inh: 20%; HCMV antiviral: -105*

How did O=C(Nc1cccnc1)c1ccco1 do in these assays?
VACV mCherry inh: -10%; VACV Venus inh: -7%; LmPK inh: -6%; Tb PYK inh: 1%; HCMV antiviral: -82*

What do the screens show for `Cc1cccc(NC(=S)NCCc2c[nH]c3ccccc23)c1`?
VACV mCherry inh: -26%; VACV Venus inh: -18%; LmPK inh: 6%; Tb PYK inh: 1%; HCMV antiviral: -80*

How did CC1(C(=O)NS(=O)(=O)C2CC2)CCN(C(=O)c2ccc(F)c(Cl)c2)C1 (stereo not given) do in these assays?
VACV mCherry inh: -14%; VACV Venus inh: -24%; Tb PYK inh: 3%; HCMV antiviral: 18

How did Cc1nc2scc(-c3ccc(Cl)cc3)c2c(=O)n1N do in these assays?
VACV mCherry inh: -10%; VACV Venus inh: -15%; LmPK inh: 0%; Tb PYK inh: 0%; HCMV antiviral: inconclusive

What do the screens show for `OCCC1CN(Cc2nc(-c3ccc(F)cc3)cs2)CCN1CCc1ccccc1` (stereo not given)?
LmPK inh: 6%; Tb PYK inh: 0%; HCMV antiviral: 21

Results for CC(C)N1CCN(Cc2nc3ccccc3s2)CC1CCO (stereo not given) ?
VACV mCherry inh: -2%; VACV Venus inh: -1%; LmPK inh: -2%; Tb PYK inh: 0%; HCMV antiviral: 82

How did Cc1ccc(C)c(N2CCN(C(=O)c3ccc4c(Cl)c5c(nc4c3)CCCC5)CC2)c1 do in these assays?
VACV mCherry inh: -21%; VACV Venus inh: -12%; Tb PYK inh: -10%; HCMV antiviral: -39

How did CCCCCCCCCCCCCCCC[n+]1cccc2ccccc21 do in these assays?
VACV mCherry inh: 10µM*; VACV Venus inh: 10µM*; LmPK inh: -7%; Tb PYK inh: -23%; HCMV antiviral: -98*

Results for CCOc1nc2cccc(C(=O)OC(C)OC(=O)OC3CCCCC3)c2n1Cc1ccc(-c2ccccc2-c2nn[nH]n2)cc1 (stereo not given) ?
VACV mCherry inh: -30%; VACV Venus inh: -25%; HCMV antiviral: -86*

How did O=C(COC(=O)Cc1c[nH]c2ccccc12)NC1CCCCC1 do in these assays?
VACV mCherry inh: 3%; VACV Venus inh: 5%; LmPK inh: -2%; Tb PYK inh: 3%; HCMV antiviral: 2

What do the screens show for `OCCc1ccccc1`?
VACV mCherry inh: -12%; VACV Venus inh: -6%; Tb PYK inh: -3%

What do the screens show for `O=C(Nc1ccc([N+](=O)[O-])cc1)c1cncc(Br)c1`?
LmPK inh: 2%; Tb PYK inh: 1%; HCMV antiviral: -85*
